A selection: hits, their analogues and other compounds. The true share with any hit is near 10%.
KB-3-1 tox: KB-3-1 parental cell cytotoxicity | Potency, µM (doses to about 46.1 µM), usual class: cytotoxic | KB-3-1 viability, CellTiter-Glo ATP luminescence, 72 h | AID 1347075 | hit rate 1.4% among 400,000; also: % is scaled to controls: 0 for no effect and ±100 for the full control effect; nearly all actives have a fitted effect of over 60% in size
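Here the drug-naive KB-3-1 line serves as comparator for MDR sub-line selectivity; cells received compound titrations, 72 h at 37 °C, then CellTiter-Glo readout.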
RORg inh: ROR gamma (mouse) transcription inhibition | P51450 | Drosophila S2 Gal4-RORgamma UAS-luciferase reporter, 20 h | Potency, µM (highest dose often 53.6 µM), for the others: top-dose activity change, negative = inhibition, most hits filed as inhibitors | hit rate 5.4% among 310,000 | AID 2551; also: % is scaled to controls: 0 for no effect and ±100 for the full control effect; nearly all actives have a fitted effect of over 60% in size
Target sequence (P51450 whole entry, looked up, the tested form may be a part): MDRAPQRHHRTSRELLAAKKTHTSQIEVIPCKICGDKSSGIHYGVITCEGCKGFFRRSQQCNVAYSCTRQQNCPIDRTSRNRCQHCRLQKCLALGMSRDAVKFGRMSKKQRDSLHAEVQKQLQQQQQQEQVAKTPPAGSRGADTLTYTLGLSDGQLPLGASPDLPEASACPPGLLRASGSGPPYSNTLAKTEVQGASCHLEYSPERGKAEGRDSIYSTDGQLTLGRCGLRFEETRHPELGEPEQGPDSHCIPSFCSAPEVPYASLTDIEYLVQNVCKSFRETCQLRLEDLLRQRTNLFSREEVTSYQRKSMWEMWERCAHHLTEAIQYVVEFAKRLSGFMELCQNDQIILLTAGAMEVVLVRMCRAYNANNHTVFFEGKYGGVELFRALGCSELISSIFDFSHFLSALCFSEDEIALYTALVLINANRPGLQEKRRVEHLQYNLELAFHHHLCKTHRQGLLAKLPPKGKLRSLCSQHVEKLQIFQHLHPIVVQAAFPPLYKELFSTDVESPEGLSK
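Using a luciferase readout, inhibitors were identified by reduced reporter activity in Drosophila cells coexpressing a copper-inducible Gal4–ROR gamma fusion and UAS-driven Photinus luciferase, incubated 20 hr after 700 uM copper sulfate.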
SW480 rereplic: inducers of DNA re-replication in SW480 colon cancer cells. SW480 DNA re-replication, Hoechst DNA content imaging, 48 h. Potency, µM (series often up to 46.1 µM), for the others: at the top dose re-replication activation, hits mostly activators. hit rate 1.8% among 340,000; also: % of control where 0% means no effect; nearly all actives have a fitted effect of over 55% in size
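Readout is total intensity of Hoechst-stained nuclei, excited at 405 nm and collected at 500-530 nm. Compound treatment lasted 48 hr at 37 C in 5% CO2 before staining.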
VP16 counter: Gal4-VP16 reporter inhibition counter-screen; Drosophila S2 Gal4-VP16 UAS-luciferase, luminescence, 20 h; hit rate 3.5% among 310,000; Potency, µM (top dose mostly 53.6 µM), for inactives: at the highest dose activity, negative = inhibition, most hits filed as inhibitors;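 also: Gal4-VP16 expression switched on by copper sulfate through the metallothionein promoter; % is scaled to controls: 0 for no effect and ±100 for the full control effect; nearly all actives have a fitted effect of over 50% in size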
MCF10A rerep: induces DNA re-replication in MCF 10a normal breast cells. MCF 10A DNA re-replication, Hoechst nuclear intensity, 48 h. Potency, µM (top dose mostly 46.1 µM), inactives show top-dose activity, positive = re-replication, most hits filed as activators. hit rate 2.9% among 350,000. AID 624296; also: % of control where 0% means no effect; nearly all actives have a fitted effect of over 50% in size
KB-V1 cytotox: kills drug-selected multidrug resistant KB-V1 cells | KB-V1 MDR cells viability, CellTiter-Glo, 72 h | Potency, µM (top dose mostly 46.1 µM), actives largely listed as cytotoxic | hit rate 3.4% among 400,000 | AID 1347076; also: % is scaled to controls: 0 for no effect and ±100 for the full control effect; nearly all actives have a fitted effect of over 60% in size
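Following 72 h at 37 degrees C with compound, KB-V1 cell viability was read by CellTiter-Glo luminescence, medium being phenol-red-free DMEM plus 10% FBS; concentration-response parameters came from normalized, curve-fitted qHTS data.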
The depositor's hits bear a star; i = inactive; ? = inconclusive; nt = not tested or not shown; [ ] = dose if it differs, or a comment. Calls follow the shape of the dose curve; as a rule, active = well fitted curve in the direction sought with a large enough effect; inconclusive = small, poorly fitted or top-dose-only effect, or another doubt; inactive = no such curve, though single readings can be large; an effect the other way counts as inactive or inconclusive. Potency is read from the fitted curve at half-maximal effect.

SMILES | KB-3-1 tox | RORg inh | SW480 rereplic | VP16 counter | MCF10A rerep | KB-V1 cytotox
O=C(CS(=O)(=O)c1cn(Cc2cccc(F)c2)c2ccccc12)N1CCOCC1 | i | 44% | -8% | 8% | 0% | 23µM*
COc1ccc(-n2ccnc(NCc3ccccc3OC)c2=O)cc1 | i | nt | nt | nt | nt | i
COc1ccc(NC(=O)C2CCCN2C(=O)OCc2ccccc2)cc1 (centres undefined) | i | -1% | -6% | -11% | 2% | i
CCOc1ccccc1NC(=O)COC(=O)COc1c(Cl)cc(Cl)c2ccc(C)nc12 | i | nt | -6% | nt | -3% | i
Cc1ccc(C(=O)O/N=C(\N)c2ccccn2)cc1C | i | 8.9µM* | 4% | 11µM* | ? | ?
Cc1cccc(Nc2nnc(-n3nc(C)cc3C)c3ccccc23)c1 | i | nt | nt | nt | nt | i
Cc1ccc(S(=O)(=O)N(C)C)cc1NC(=S)NC(=O)C12CC3CC(CC(C3)C1)C2 | 3.3µM* | 7.1µM* | -4% | 7.1µM* | 16% | ?
CCOc1ccc(-n2c(SCC(=O)NCc3ccco3)nc3ccccc3c2=O)cc1 | i | -34% | -7% | -4% | -2% | i
C=CCOC(=O)N[C@@H](Cc1ccccc1)/C(C(=O)OC)=C(\C)NCc1ccccc1 | nt | ? | nt | 6% | nt | nt
Cc1cc(C)n(-c2nc3ccccc3c(=O)n2OC2CCCCC2)n1 | i | ? | -1% | -25% | 9% | i
CC(Oc1cc(Cl)ccc1Cl)C(=O)N/N=C\c1ccnn1C (centres undefined) | i | 9% | -7% | 5% | 13% | 18µM*
CCC1=C2CC[C@H]3C(=O)N(CC)C(=O)[C@H]3[C@H]2[C@@]2(Cc3ccccc3)C(=O)N(CC3CC3)C(=O)N2C1=O | nt | -13% | nt | 8% | nt | nt
O=[N+]([O-])c1cccc(C=Nc2cccc3ccccc23)c1O | i | 1.6µM* | ? | -16% | 4% | i
C=CCn1c(NC(=O)c2ccc(C)cc2)c(C#N)sc1=N | 5.2µM* | 3% | 1% | 3% | ? | 1.3µM*
C=CCn1c(CSCc2ccccc2)nnc1SCC(=O)N1CCN(c2ccccc2)CC1 | i | 28µM* | -79% | ? | -43% | 10µM*
CC1=CSC2=NC(=O)/C(=C\c3cccn3-c3ccc([N+](=O)[O-])cc3)C(=N)N12 | i | ? | ? | 3.2µM* | ? | 2.9µM*
Cc1c(C(=O)N(C)C2CCCCC2)sc2nc3ccc(N)cc3n12 | nt | 40% | nt | -3% | nt | nt
C/C(=N\NC(=S)Nc1ccc(C)cc1)c1cccc(N)c1 | i | 2.8µM* | -1% | 13µM* | 13% | i
CC1CCN(C2=NC(=O)/C(=C/c3ccccc3F)S2)CC1 | i | -18% | -3% | 1% | ? | i
Cc1cccc(/C(N)=N/OC(=O)c2cccnc2)c1 | i | 8.9µM* | -9% | ? | 5% | i
Cc1ccc(/C=C/C(=O)Nc2ccccc2C(N)=O)cc1 | ? | 3.5µM* | -1% | ? | ? | i
COc1ccc(-c2oc3ncn4nc(-c5ccccc5Br)nc4c3c2-c2ccc(OC)cc2)cc1 | i | nt | nt | nt | nt | i
CCn1c(CN2CCOCC2)nc2cc(NC(=O)c3ccc([N+](=O)[O-])cc3)ccc21 | 16µM* | nt | nt | nt | nt | ?
Cc1ccc(SCCC(=O)N/N=C/c2ccccc2O)cc1 | ? | 0.63µM* | ? | 0.63µM* | 3% | ?
CCOc1ccc(-n2c(O)c(/C=N/NC(=O)C3COc4ccccc4O3)c3ccccc3c2=O)cc1 (centres undefined) | ? | 3.2µM* | 17% | 4.5µM* | ? | ?
SMILES | KB-3-1 tox | RORg inh | SW480 rereplic | VP16 counter | MCF10A rerep | KB-V1 cytotox
CCc1ccc(OCCn2c(CCNC(=O)C3CCCCC3)nc3ccccc32)cc1 | i | nt | nt | nt | nt | i
COc1ccccc1N1CCN(C(=O)CSc2nc3ccccc3o2)CC1 | i | 0% | -1% | 9% | ? | 21µM*
O=C1CC(SCc2nc3ccccc3[nH]2)C(=O)N1c1cccc(F)c1 (centres undefined) | i | 10µM* | -7% | 14µM* | 5% | i
CCCC1OC2C[C@@H]3[C@H]4CCC5=CC(=O)C=C[C@]5(C)[C@H]4C(O)C[C@]3(C)[C@]2(C(=O)CO)O1 (some centres undefined) | i | nt | nt | nt | nt | i
COCCN1C[C@@H](CO)O[C@@H](n2cnc3c(NCc4ccncc4)ncnc32)C1 | i | nt | nt | nt | nt | i
COc1ccc(C(C(=O)NCC2CCCO2)N(Cc2ccccc2)C(=O)CNC(=O)c2ccco2)cc1OC (centres undefined) | ? | 19% | -9% | 2% | -8% | i
CCC(C)CCN1CCN=C1Nc1ccccc1 (centres undefined) | i | nt | -17% | nt | -16% | i
Cc1nn(C)c(Oc2cccc(Cl)c2)c1C(=O)Nc1ccc(F)cc1F | i | -9% | -6% | 2% | -5% | 18µM*
COC(=O)c1ccc(NC(=O)COc2ccc(N(C)S(=O)(=O)c3ccc(C)cc3)cc2)cc1 | nt | nt | -5% | nt | 18µM* | nt
O=C(N/N=C\c1ccc([N+](=O)[O-])s1)c1cncc(Br)c1 | 5.8µM* | 0.71µM* | 5.8µM* | 1.1µM* | 7.3µM* | i
CCS(=O)(=O)N1CCN(S(=O)(=O)c2ccccc2[N+](=O)[O-])CC1 | i | 5% | 3% | 9% | -13% | i
C=CCn1c(-c2cccc3ccccc23)n[nH]c1=S | i | 3.5µM* | -11% | 10µM* | -3% | i
CCOc1ccc2nc(NCCNC(=O)CC)c(C#N)cc2c1 | i | 16% | ? | -2% | ? | ?
COc1cccc(C(C)NC(=S)NCc2ccc(F)cc2)c1 (centres undefined) | i | 5µM* | -3% | 8.9µM* | -6% | i
CCNc1ncc2nc(C)c(=O)n(CCOC)c2n1 | nt | -7% | nt | 1% | nt | nt
Cn1c(C(=O)Nc2cccc(Cl)c2)cc2c(=O)n(C)c3ccccc3c21 | i | nt | nt | nt | nt | i

From PubChem BioAssay
